Measured values published in PubChem BioAssay (NCI).
This is part of a sample that, as a whole, favours compounds with a hit. Of some 83,000 tested, about 20% had one in any assay.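 Plates (96-well) were seeded with cells, treated with compound at one concentration, and incubated for 48 hours before percent growth was determined.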 Active and inactive are the calls of the source. Rule for the calls: active = growth percent below 10; inactive = the rest.

Columns and labels:
Assay in all cases: NCI-60 one-dose screen, 48 h (100 = growth as untreated, 0 = no growth, -100 = all killed)
SK-MEL-2 melanoma = conditions: 10 µM unless noted
SN12C renal = conditions: 10 µM unless noted
UO-31 renal = conditions: 10 µM unless noted
TK-10 renal = conditions: 10 µM unless noted
ACHN renal = conditions: 10 µM unless noted
CAKI-1 renal = conditions: 10 µM unless noted
A498 renal = conditions: 10 µM unless noted
CCRF-CEM leukemia = conditions: 10 µM unless noted
MOLT-4 leukemia = conditions: 10 µM unless noted
SR leukemia = conditions: 10 µM unless noted
RPMI-8226 leukemia = conditions: 10 µM unless noted
OVCAR-8 ovarian = conditions: 10 µM unless noted
OVCAR-5 ovarian = conditions: 10 µM unless noted
OVCAR-4 ovarian = conditions: 10 µM
SK-OV-3 ovarian = conditions: 10 µM unless noted
IGROV1 ovarian = conditions: 10 µM unless noted
OVCAR-3 ovarian = conditions: 10 µM unless noted
NCI/ADR-RES ovarian = conditions: 10 µM unless noted
HS 578T breast = conditions: 10 µM unless noted
EKVX NSCLC = conditions: 10 µM unless noted

Measured: growth

COc1ccc2nc3c(cc2c1)C(=O)CC(C(F)(F)F)C3 (stereo not given)
inactive: SK-MEL-2 melanoma 83.9% | SN12C renal 42.1% | UO-31 renal 46.6% | TK-10 renal 69.2% | ACHN renal 49.2% | CAKI-1 renal 37.1% | MOLT-4 leukemia 15.3% | SR leukemia 16.4% | RPMI-8226 leukemia 93.3% | OVCAR-8 ovarian 40% | OVCAR-5 ovarian 57.7% | OVCAR-4 ovarian 95.7% | SK-OV-3 ovarian 56.8% | IGROV1 ovarian 36.6% | NCI/ADR-RES ovarian 18.9%
active: A498 renal -7.7% | CCRF-CEM leukemia 9.88% | OVCAR-3 ovarian 5.3%

CCN(CC)c1ccc(/C=C/C=C2\NC(=O)NC2=O)cc1
active: SK-MEL-2 melanoma -13.5% | TK-10 renal 8.35% | NCI/ADR-RES ovarian 3.98%
inactive: SN12C renal 47.4% | UO-31 renal 36.4% | ACHN renal 47.2% | CAKI-1 renal 16.7% | A498 renal 22.4% | CCRF-CEM leukemia 40% | MOLT-4 leukemia 41.1% | SR leukemia 21.1% | RPMI-8226 leukemia 41% | OVCAR-8 ovarian 36% | OVCAR-5 ovarian 58.1% | OVCAR-4 ovarian 50.5% | SK-OV-3 ovarian 29.1% | IGROV1 ovarian 49.7% | OVCAR-3 ovarian 25.5% | HS 578T breast 50.4%

O=C1/C(=C/c2ccc(OCc3ccccc3)cc2)Oc2cc(OCCN3CCCCC3)ccc21
inactive: SK-MEL-2 melanoma 112% | SN12C renal 82.4% | UO-31 renal 70.6% | TK-10 renal 104% | ACHN renal 89.6% | CAKI-1 renal 70.5% | A498 renal 60.9% | CCRF-CEM leukemia 73% | MOLT-4 leukemia 76.1% | SR leukemia 13.3% | RPMI-8226 leukemia 54% | OVCAR-8 ovarian 89.8% | OVCAR-5 ovarian 88.8% | OVCAR-4 ovarian 61.2% | SK-OV-3 ovarian 104% | IGROV1 ovarian 87% | OVCAR-3 ovarian 88.1% | NCI/ADR-RES ovarian 79.2%

CC(=O)OC[C@]12CC[C@@H](C(=O)CBr)[C@@H]1[C@H]1CC[C@@H]3[C@@]4(C)CCCNC(C)(C)[C@@H]4CC[C@@]3(C)[C@]1(C)CC2
inactive: SR leukemia 14.7% [100 µM]
active: SK-MEL-2 melanoma -80.8% [100 µM] | SN12C renal -37.8% [100 µM] | UO-31 renal -99.3% [100 µM] | TK-10 renal -92.4% [100 µM] | ACHN renal -90.1% [100 µM] | CAKI-1 renal -96.1% [100 µM] | A498 renal -84.5% [100 µM] | CCRF-CEM leukemia -32.5% [100 µM] | MOLT-4 leukemia -23.2% [100 µM] | RPMI-8226 leukemia -36.1% [100 µM] | OVCAR-8 ovarian -26.1% [100 µM] | OVCAR-5 ovarian -74.4% [100 µM] | SK-OV-3 ovarian -86.8% [100 µM] | IGROV1 ovarian -61.3% [100 µM] | OVCAR-3 ovarian -85.3% [100 µM] | HS 578T breast -22.7% [100 µM] | NCI/ADR-RES ovarian -38.8% [100 µM]

[2H]C1([2H])CCN(C(=O)C2CC2)c2cc(NS(=O)(=O)c3ccc(-c4cccc(C(N)=O)c4)cc3)ccc21
inactive: UO-31 renal 77.8% | TK-10 renal 64.2% | ACHN renal 73.5% | CAKI-1 renal 72.3% | CCRF-CEM leukemia 30.7% | MOLT-4 leukemia 44.3% | SR leukemia 38.1% | RPMI-8226 leukemia 37.1% | OVCAR-8 ovarian 53.9% | OVCAR-5 ovarian 60.6% | SK-OV-3 ovarian 26.1% | IGROV1 ovarian 32.4% | OVCAR-3 ovarian 12.4% | HS 578T breast 18.7% | NCI/ADR-RES ovarian 95%
active: SK-MEL-2 melanoma 7.75% | A498 renal -0.663%

COc1ccc2c(c1)c(-c1noc(-c3cn(C)c4ncc(F)cc34)n1)cn2C
inactive: EKVX NSCLC 65% | SN12C renal 52.7% | UO-31 renal 85.1% | TK-10 renal 86.2% | ACHN renal 84.4% | CAKI-1 renal 76.6% | A498 renal 65.7% | CCRF-CEM leukemia 99% | MOLT-4 leukemia 87.6% | SR leukemia 83.8% | RPMI-8226 leukemia 92.1% | OVCAR-8 ovarian 63.7% | OVCAR-5 ovarian 87.6% | OVCAR-4 ovarian 18.4% | SK-OV-3 ovarian 79.1% | IGROV1 ovarian 69.6% | OVCAR-3 ovarian 42% | HS 578T breast 91% | NCI/ADR-RES ovarian 68.3%

O=C(Nc1cccnc1)c1ccc2ccc3ccc(C(=O)Nc4cccnc4)nc3c2n1
inactive: SK-MEL-2 melanoma 25.8% | SN12C renal 32.4% | UO-31 renal 36.3% | TK-10 renal 37.1% | ACHN renal 23.3% | CAKI-1 renal 10.7% | CCRF-CEM leukemia 28.5% | MOLT-4 leukemia 32.1% | SR leukemia 42.6% | RPMI-8226 leukemia 18.7% | OVCAR-8 ovarian 22.6% | OVCAR-5 ovarian 36.9% | SK-OV-3 ovarian 47.6% | IGROV1 ovarian 15.4% | OVCAR-3 ovarian 23.3% | HS 578T breast 46.4% | NCI/ADR-RES ovarian 79.8%
active: A498 renal -39.1%

CC(=O)CC(=O)SC1=NCCS1
inactive: SK-MEL-2 melanoma 131% | UO-31 renal 98.9% | TK-10 renal 110% | ACHN renal 108% | CAKI-1 renal 97.2% | CCRF-CEM leukemia 87.2% | MOLT-4 leukemia 98.8% | SR leukemia 102% | RPMI-8226 leukemia 98.1% | OVCAR-8 ovarian 99.3% | OVCAR-5 ovarian 117% | OVCAR-4 ovarian 109% | SK-OV-3 ovarian 112% | IGROV1 ovarian 140% | OVCAR-3 ovarian 113% | NCI/ADR-RES ovarian 113%

CC[C@@H]1NC(=O)[C@@H]2CCCCN2C(=O)[C@@H]2CCCN2C(=O)[C@@H](NC(=O)[C@H](Cc2cc(F)cc(F)c2)NC(=O)Nc2ccc(C3CC3)cc2F)[C@H](C)OC(=O)[C@@H]2C[C@@H](C)CN2C1=O
inactive: SN12C renal 12% | UO-31 renal 11.2% | TK-10 renal 34% | ACHN renal 12.1% | CCRF-CEM leukemia 40.5% | MOLT-4 leukemia 17% | SR leukemia 15.1% | RPMI-8226 leukemia 12.8% | OVCAR-8 ovarian 13.2% | IGROV1 ovarian 28.5% | HS 578T breast 20.6% | NCI/ADR-RES ovarian 14%
active: SK-MEL-2 melanoma 9.64% | CAKI-1 renal 9.54% | OVCAR-5 ovarian -1.92% | OVCAR-4 ovarian 7.84% | OVCAR-3 ovarian 6.44%

CCCCC(CC)COC(=O)C[N+](C)(C)CCOC(c1ccccc1)c1ccccc1 (stereo not given)
inactive: EKVX NSCLC 57.9% | SN12C renal 43.2% | UO-31 renal 95.6% | TK-10 renal 53.7% | ACHN renal 101% | CAKI-1 renal 97.4% | A498 renal 101% | CCRF-CEM leukemia 20.4% | MOLT-4 leukemia 40.7% | OVCAR-8 ovarian 48.8% | OVCAR-5 ovarian 75.6% | OVCAR-4 ovarian 22.9% | SK-OV-3 ovarian 59% | OVCAR-3 ovarian 19.2% | HS 578T breast 69.7% | NCI/ADR-RES ovarian 99.1%
active: SR leukemia -30.2% | RPMI-8226 leukemia -61% | IGROV1 ovarian -0.732%

c1cc2ccc1CNCCN1CCNCc3ccc(cc3)Oc3ccc(cc3)CNCCN(CCNCc3ccc(cc3)O2)CCNCc2ccc(cc2)Oc2ccc(cc2)CNCC1
inactive: EKVX NSCLC 15.2% | UO-31 renal 85.3% | TK-10 renal 29.4% | ACHN renal 84.4% | CAKI-1 renal 47.5% | A498 renal 48% | NCI/ADR-RES ovarian 103%
active: SN12C renal -80.5% | CCRF-CEM leukemia -17.4% | MOLT-4 leukemia -45.4% | SR leukemia -40.1% | RPMI-8226 leukemia -49% | OVCAR-8 ovarian -7.54% | OVCAR-5 ovarian -55.1% | IGROV1 ovarian -64.3% | OVCAR-3 ovarian -94.6% | HS 578T breast -48.7%

CCOC(=O)c1nn(C2CCCCO2)c2ccc(NC(=O)CSc3nc4ccccc4c(=O)[nH]3)cc12 (stereo not given)
inactive: EKVX NSCLC 102% | SN12C renal 87% | UO-31 renal 79.6% | TK-10 renal 108% | ACHN renal 93.6% | CAKI-1 renal 77.7% | A498 renal 69.7% | CCRF-CEM leukemia 93.1% | MOLT-4 leukemia 103% | SR leukemia 113% | RPMI-8226 leukemia 101% | OVCAR-8 ovarian 98.1% | OVCAR-5 ovarian 115% | OVCAR-4 ovarian 100% | IGROV1 ovarian 101% | OVCAR-3 ovarian 106% | HS 578T breast 51.6% | NCI/ADR-RES ovarian 107%

O=C(NCCCNC(=O)OCc1ccc2cccc(O)c2n1)OCc1ccc2cccc(O)c2n1
inactive: EKVX NSCLC 79.9% | SN12C renal 40.4% | UO-31 renal 26.9% | TK-10 renal 49.6% | ACHN renal 19.8% | CAKI-1 renal 21% | MOLT-4 leukemia 21.7% | SR leukemia 12.1% | RPMI-8226 leukemia 18.4% | OVCAR-8 ovarian 23% | OVCAR-5 ovarian 59.9% | OVCAR-4 ovarian 39.2% | SK-OV-3 ovarian 76.6% | IGROV1 ovarian 24.1% | OVCAR-3 ovarian 14.8% | HS 578T breast 57.2% | NCI/ADR-RES ovarian 41.5%
active: CCRF-CEM leukemia 6.81%

COc1cc2c(cc1OCCCN1CCN(CCCOc3cc4c(cc3OC)C(=O)N3C[C@H](F)C[C@H]3C=N4)CC1)N=C[C@@H]1C[C@@H](F)CN1C2=O
inactive: SN12C renal 25.7% | UO-31 renal 11.8% | CAKI-1 renal 16.9% | OVCAR-8 ovarian 24.4% | SK-OV-3 ovarian 36.1% | IGROV1 ovarian 12.4% | NCI/ADR-RES ovarian 63.6%
active: EKVX NSCLC -34.3% | TK-10 renal -52.5% | ACHN renal 7.96% | A498 renal -55% | CCRF-CEM leukemia -28.1% | MOLT-4 leukemia -16.7% | SR leukemia -23.4% | RPMI-8226 leukemia -3.68% | OVCAR-5 ovarian 9.91% | OVCAR-4 ovarian 1.26% | OVCAR-3 ovarian 5.75%

COc1ccc(C2CC(c3cc(OC)c(OC)c(OC)c3)=NN2C(C)=O)cc1OCC(=O)Nc1nc2ccc(C(F)(F)F)cc2s1 (stereo not given)
inactive: EKVX NSCLC 83.4% | UO-31 renal 39.5% | TK-10 renal 57.1% | ACHN renal 40.4% | CAKI-1 renal 57.9% | A498 renal 54.1% | CCRF-CEM leukemia 72.5% | MOLT-4 leukemia 60% | SR leukemia 63.4% | RPMI-8226 leukemia 42% | OVCAR-8 ovarian 62.3% | OVCAR-5 ovarian 117% | OVCAR-4 ovarian 69.5% | SK-OV-3 ovarian 97% | OVCAR-3 ovarian 67.1% | HS 578T breast 26.4% | NCI/ADR-RES ovarian 63%

Cn1cc(-c2nnc(-c3cn(C)c4ncccc34)o2)c2ccccc21
inactive: EKVX NSCLC 49.9% | SN12C renal 28.4% | UO-31 renal 18% | TK-10 renal 69.9% | ACHN renal 36% | CAKI-1 renal 30.9% | CCRF-CEM leukemia 49.8% | MOLT-4 leukemia 18.3% | SR leukemia 19.1% | RPMI-8226 leukemia 31.3% | OVCAR-8 ovarian 49.8% | OVCAR-5 ovarian 55.5% | OVCAR-4 ovarian 36.5% | IGROV1 ovarian 28% | HS 578T breast 30.9% | NCI/ADR-RES ovarian 11.9%
active: A498 renal -20.3% | OVCAR-3 ovarian -12%
